Data published in PubChem BioAssay (NCATS).
Results filed as inconclusive are left out. Values without a mark were called inactive. Active and inactive are the calls of the source. Calls come from the whole dose curve; as a rule, active = well fitted inhibition curve with a large enough effect; inconclusive = small, poorly fitted or top-dose-only effect; inactive = flat fitted curve, though single readings scatter.

Molecular target: Calcium and integrin-binding protein 1 (Homo sapiens) (UniProt Q99828)
Assay: Primary qHTS for Identification of Calcium Integrin Binding Protein 1 (CIB1) Competitor (AID 1508620);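 note: GST tagged CIB1 binding a fluorescein labelled alphaIIb integrin peptide tracer; top concentration of the series differs between compounds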
Settings: CIB1-GST / FITC-alphaIIb peptide fluorescence polarization; series mostly up to 114 µM; activity change, negative = inhibition: at the top concentration
Method in brief: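 Fluorescence polarization competition: CIB1-GST (1 uM final) preincubated with compound 15 min at room temperature, then FITC-labeled alphaIIb peptide (100 nM final) added for another 15 min. Polarization read at Ex 480/Em 540.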
% is set by controls: 0 for no effect and ±100 for the full control effect.

Sequence of Calcium and integrin-binding protein 1 (Homo sapiens) (Q99828 whole entry, looked up): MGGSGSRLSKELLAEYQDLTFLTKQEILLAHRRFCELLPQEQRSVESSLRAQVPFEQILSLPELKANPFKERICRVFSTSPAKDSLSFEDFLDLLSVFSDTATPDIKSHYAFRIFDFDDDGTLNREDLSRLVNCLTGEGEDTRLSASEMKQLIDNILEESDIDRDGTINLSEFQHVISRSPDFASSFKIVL

With CC1=CC(=O)C2(OC3OC(C)C(O)C(OC(=O)/C=C/c4ccccc4)C3O)C=COC(OC3OC(CO)C(O)C(O)C3O)C12 (stereo not given) the “activity change, negative = inhibition” value was -5.67% [at 30.2 µM].

In order of falling “activity change, negative = inhibition” value:
1. C#CCN(Cc1cc2c(=O)[nH]c(C)nc2cc1Br)c1ccc(C(=O)NCc2cccnc2)cc1  28.8%
2. CCCC1(c2ccccc2)NC(=O)N(CC(=O)N(C)Cc2c(F)cccc2Cl)C1=O (stereo not given)  7.44%
3. CCOC(=O)C(CCc1ccccc1)NC(C)C(=O)N1C(=O)N(C)CC1C(=O)O (stereo not given)  6.39%
4. COc1ccc(C(=O)Nc2ncc(-c3ccc(C(=O)O)cc3)s2)cc1  3.36%
5. CC(=O)SCC(=O)c1ccc(NS(=O)(=O)c2ccc(OCCCN(C)C)cc2)nc1  3%
6. CC1CCN(C(=O)CC#N)CC1N(C)c1ncnc2[nH]ccc12 (stereo not given)  2.6%
7. O=C1OCC(c2ccccc2)=C1Cc1ccccc1  1.16%
8. C=C(F)c1sc(CNCCCNc2cc(=O)c3ccccc3[nH]2)c(C)c1Br  1.12%
9. Cc1cc(O)cc(O[C@@H]2O[C@H](CO)[C@@H](O)[C@H](O)[C@H]2O)c1  -2.84%
10. COc1ncc(Nc2ncc([C@@H](C)N3CCN(S(C)(=O)=O)CC3)cc2-c2nc(C)nc(N)n2)cc1F  -7.68%
11. Cn1cc(S(=O)(=O)c2ccc(Cl)cc2)c2cccc(N3CCNCC3)c21  -9%

With NC(=O)[C@H]1CCS[C@@H]2C[C@]3(CCCN3C(=O)Cc3ccc(NC(=O)COc4ccc(Cl)cc4Cl)cc3)C(=O)N12 the Potency was “inactive”.

In order of falling “activity change, negative = inhibition” value:
1. COc1cc(C2Oc3c(OC)cc(CCCO)cc3C2CO)ccc1O[C@H]1O[C@H](C)[C@@H](O)[C@H](O)[C@@H]1O (stereo not given in full)  2.85% [at 57.7 µM]
2. C=C1CC23CC1CCC2C12OC(=O)C(C)(CCC1O)C2C3C(=O)O (stereo not given)  -3.84% [at 57.7 µM]
